# Measurements published in PubChem BioAssay (NCI).
# This is part of a sample that, as a whole, favours compounds with a hit. Of some 83,000 tested, about 20% had one in any assay.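 A percent growth of 40 corresponds to 60% growth inhibition; 0 means no net growth; -100 means all cells died. Active threshold: below 10.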 Values without a mark were called inactive. Active and inactive are the calls of the source.
# System: SK-MEL-28 melanoma
# Experiment: NCI-60 one-dose screen, 48 h (100 = growth as untreated, 0 = no growth, -100 = all killed)
# Details: 10 µM unless noted
# Experimental: Growth inhibition of the SK-MEL-28 human tumor cell line is measured as a screen for anti-cancer activity. Cells are grown in 96 well plates and exposed to the test compound for 48 hours. Compounds are tested at a single concentration, which is 10^-5 M for most compounds. The reported endpoint is percent growth (GI% or GIPRCNT), where numbers from 0 - 100% represent growth inhibition, and numbers from -100% - 0 represent cell death. For example, a value of 40 represents 60% growth inhibition. A value of 0 means no net growth occurred over the course of the experiment. A value of -40 indicates 40% of cells at the beginning of the experiment died by the end of the experiment. A value of -100 means all cells are dead at the end of the experiment.
# NCI-60 Human Tumor Cell Lines Screen was performed using the standard one-dose NCI protocol, which is described in more detail at https://dtp.cancer.gov/discovery_development/nci-60/default.htm.
# Compounds with GIPRCNT values below 10 were considered active. Activity score was based on GIPRCNT using the following formula: […]
# Score is 0 for GIPRCNT values of 100 or above, 50 for GIPRCNT values of 0, and 100 for GIPRCNT values of -100.
row,Compound,growth
1,O=C(N=c1n(-c2ccccc2)nc2n1CCN2C1=NCCN1C(=O)c1ccc(Cl)cc1)c1ccc(Cl)cc1,88.8%
2,CCCCC(CC)COC(=O)C[N+](C)(C)CCOC(c1ccccc1)c1ccccc1 (stereo not given),11.1%
3,COCCCNc1nc(NC(=O)c2cc(OC)cc(OC)c2)cc(-c2cccnc2)n1,105%
4,O=C1COCCN1c1ccc(NCc2cn(Cc3cccc4ccccc34)c3ccccc23)cc1,92.6%
5,Cn1cc(-c2noc(-c3cn(C)c4ncc(F)cc34)n2)c2ccccc21,94.1%
6,CC(C)(C)c1cc(C(=O)Nc2ccc(C(=O)NCCN)cc2)cc(C(C)(C)C)c1,-64.4% (active)
7,O=C(C[n+]1ccn(CC(OCc2ccc(Cl)cc2Cl)c2ccc(Cl)cc2Cl)c1)c1ccc(F)cc1 (stereo not given),-95.5% (active)
8,C#CCOc1ccc(C2=NN(CC3CC3)C3N=C(Cl)c4ncn(CC5CC5)c4N23)cc1OCC#C (stereo not given),93.6%
9,CCCc1cc2cc(-n3nc(C)c4c3CC(C)(C)CC4=O)cc(NC3CCSCC3)c2c(=O)[nH]1,68.6%
10,Cc1ccc(Cn2c(O)c(N=NC(=O)c3ccc(S(N)(=O)=O)cc3)c3ccccc32)cc1,106%
11,CCN(CC)c1ccc(/C=C/c2ccc3cc(C)ccc3[n+]2CC)cc1,2.66% (active)
12,COc1ccc(-c2cc(-c3ccc(OC)c(OC)c3)nc(SCCCCCC(=O)NO)n2)cc1,35.5%
13,O=C(NCc1ccc(Cn2c(=O)sn(-c3ccccc3)c2=O)cc1)OCc1ccc2c(Br)cc(Br)c(O)c2n1,-69.9% (active)
14,COc1cc2c(c(OC)c1)C1c3cc(OC)ccc3NC(=O)N1CC2 (stereo not given),88.9%
15,O=C(NCCCNC(=O)OCc1ccc2c(Br)cc(Br)c(O)c2n1)OCc1ccc2c(Br)cc(Br)c(O)c2n1,-75.9% (active)
16,C[C@H]1[C@H](C)CC[C@]2(C(=O)O)CC[C@]3(C)C(=CC[C@@H]4[C@@]5(C)C/C(=C/c6cccnc6)[C@H](O)C(C)(C)[C@@H]5CC[C@]43C)[C@H]12,-49.1% [100 µM] (active)
17,Nc1ccc2c(c1)Cc1cc(NC(=O)C(F)(F)F)ccc1-2,102%
18,C=C(C)[C@@H]1CC[C@]2(C(=O)NCCNCCNC(=O)OC(C)(C)C)CC[C@]3(C)[C@H](CC[C@@H]4[C@@]5(C)CCC(=O)C(C)(C)[C@@H]5CC[C@]43C)[C@@H]12,56.3% [100 µM]
19,O=C(O)c1cccc(CN2CCN(c3cc4c(cc3F)c(=O)c(C(=O)O)cn4C3CC3)CC2)c1O,106%
20,CC(C)[C@H]1CCC2=C3CC[C@]45OC(=O)[C@@]6(CCC(C)(C)C[C@H]64)CC[C@@]5(C)[C@]3(C)CC[C@@]21C,87.4% [100 µM]

row,Compound,growth
1,Cc1cccc(C[C@H](NC(=O)Nc2ccc(C)cc2F)C(=O)N[C@@H]2C(=O)N3C[C@H](O)C[C@H]3C(=O)N3CCN(C)C[C@H]3C(=O)N[C@@H](C)C(=O)N3C[C@H](C)C[C@H]3C(=O)O[C@H]2C)c1,47.9%
2,O=C(Nc1cccc(F)c1)c1cc(=O)[nH]c2cc(Br)ccc12,62.3%
3,Cc1cccc(C[C@H](NC(=O)Nc2ccc(Cl)cc2F)C(=O)N[C@@H]2C(=O)N3C[C@H](O)C[C@H]3C(=O)N3CCCC[C@H]3C(=O)N[C@@H](C)C(=O)N3C[C@H](C)C[C@H]3C(=O)O[C@H]2C)c1,0.552% (active)
4,O=C(CCNCc1ccccc1)c1ccccc1,113%
5,CCOC(=O)c1cc(C(=O)c2ccc(OC)c(OC)c2)n2ccc(-c3ccccn3)cc12,71%
6,C=CCCC1(C)NC(=O)NC1=O (stereo not given),106%
7,CC(C)CCSC1=CC(=O)c2ccccc2C1=O,27.2%
8,CCOC(=O)c1sc2nc(-c3cc(OC)c(OC)c(OC)c3)nc(N3CCOCC3)c2c1C,42.2%
9,CCn1cc(-c2[nH]c(=S)ncc2-c2ccc(Cl)cc2)c(-c2ccc(Br)cc2)n1,73.7%
10,CC(C)C1=NOC(=O)C1=Cc1cn(-c2cccnc2)nc1-c1ccccc1,112%
11,CN(C)CCCNc1nc(-c2cccc(C(Cl)(Cl)Cl)c2)nc(C(Cl)(Cl)Cl)n1,103%
12,COc1cc2c(c(OC)c1OC)-c1cc(I)c(O)cc1[C@@H](NC(C)=O)CC2,76.7%
13,O=C1CC(c2ccccc2)Cc2nc3ccc(Cl)cc3cc21 (stereo not given),50.6%
14,Fc1ccc(NC(=S)c2ccccc2)cc1,102%
15,COc1ncc(-c2ccc3nccc(C#CCCCCC(=O)NO)c3c2)cc1NS(=O)(=O)c1ccc(F)cc1F,-27.9% (active)
16,CCN(CC)CCCC(C)Nc1ccnc2cc(Cl)c(SCc3ccccc3)cc12 (stereo not given),-82.5% (active)
17,CCN(CC)CCCNCc1cc(-c2ccccc2)nc2ccccc12,92.7%
18,COC(=O)[C@]1(C)CC[C@]2(C)CC[C@]3(C)C(=CC(=O)[C@@H]4[C@@]5(C)CCC(=O)NC(C)(C)[C@@H]5CC[C@]43C)[C@@H]2C1,-67.3% [100 µM] (active)
19,COc1cc2c(O)n(CCCN3CCOCC3)c3c4cnc5cccc(c(=O)c3c2cc1OC)c54,66.2%
20,C[C@@H]1C[C@H]2C(=O)O[C@@H](C)[C@H](NC(=O)[C@H](Cc3cc(F)cc(F)c3)NC(=O)Nc3ccc(Cl)cc3F)C(=O)N3C[C@H](O)C[C@H]3C(=O)N3CCN(C)C[C@H]3C(=O)N[C@@H](C)C(=O)N2C1,41.3%
